According to PubChem BioAssay (NCATS):
Where “and” joins values, the source holds several entries; their conditions need not be identical. Equal entries are not always repeated. Results filed as inconclusive are left out. Calls of active or inactive are those of the source. Unless noted, calls come from the whole dose curve; as a rule, active = well fitted curve in the direction sought with a large enough effect; inconclusive = small, poorly fitted or top-dose-only effect, or another doubt; inactive = no such curve, though single readings can be large; an effect the other way counts as inactive or inconclusive.

Key:
[1] = biological target: Cytochrome P450 1A2 (Homo sapiens) (UniProt P05177); assay: p450-cyp1a2 (AID 410; calls by dose curve; note: potency is the fitted concentration of half-maximal effect)
In short: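 O-Demethylation of luciferin 6' methyl ether by human CYP1A2 is monitored as luciferase luminescence. Substrate sits at Km (100uM); enzyme is 20nM. Values are scaled to 57 uM furafylline as maximal inhibition.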

[2] = biological target: Cytochrome P450 2C19 (Homo sapiens) (UniProt P33261); assay: qHTS Assay for Inhibitors and Substrates of Cytochrome P450 2C19 (AID 899); note: % is set by controls: 0 for no effect and ±100 for the full control effect; nearly all actives have a fitted effect of over 60% in size
In short: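 Luminescent read-out of luciferin formed from Luciferin-H EGE (10uM, equal to KM). Enzyme 5nM in 50mM KPO4; compound added, 10 min at 37C, then NADPH regenerating system for 60 min at 37C. Full inhibition defined by 57uM ketoconazole.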

[3] = biological target: Cytochrome P450 2C9 (Homo sapiens) (UniProt P11712); assay: qHTS for inhibitors of CYP2C9 against the NCATS DSHEA and TCM libraries (AID 1919973); note: potency is the fitted concentration of half-maximal effect
In short: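 Concentration-response screening with isoform-matched pro-luciferin substrates. The CYP reaction was initiated by NADPH regenerating solution and ran 30-45 min in darkness at room temperature.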

[4] = biological target: Cytochrome P450 1A2 (Homo sapiens) (UniProt P05177); assay: qHTS for inhibitors of CYPIA2 against the NCATS DSHEA and TCM libraries (AID 1919976); note: potency is the fitted concentration of half-maximal effect
In short: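 Enzyme and pro-luciferin substrate, or substrate alone as no-enzyme background, are pre-incubated with test samples for 15 min at room temperature. NADPH regeneration system (1x final) initiates a 30-45 min dark reaction; luciferase detection reagent follows before luminescence reading.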

[5] = biological target: Cytochrome P450 3A4 (Homo sapiens) (UniProt P08684); assay: qHTS Assay for Inhibitors and Substrates of Cytochrome P450 3A4 (AID 884); note: nearly all actives have a fitted effect of over 50% in size; note: potency is the fitted concentration of half-maximal effect
In short: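 Luminescent readout of luciferin produced by CYP3A4 (20 nM) dealkylation of Luciferin-PPXE, 25 uM (its KM). NADPH-driven reaction ran 60 min at RT after 10 min compound preincubation; data scaled to 57 uM ketoconazole as 100% inhibition.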

[6] = biological target: Peroxisome proliferator-activated receptor gamma (Homo sapiens) (UniProt P37231); assay: qHTS assay for small molecule agonists of peroxisome proliferator-activated receptor gamma signaling (AID 588536; active = well fitted curve in the direction sought with a large enough effect in the signal ratio, with a control signal flat, not every such curve was filed as active; the % refers to the signal ratio;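 note: 0% = DMSO basal wells and 100% = rosiglitazone at 2 µM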)
In short: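 Using GeneBLAzer HEK293 cells, response was quantified by CCF4 fluorescence and normalized between basal DMSO (0%) and rosiglitazone 2 uM (100%); curves yielded half-maximal stimulation concentration and efficacy.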

[7] = qHTS assay for small molecule antagonists of retinoid X receptor alpha signaling (AID 588546; active = well fitted inhibition curve with a large enough effect in the signal ratio, with a control signal flat, not every such curve was filed as active; the % refers to the signal ratio;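 note: cells stimulated with 9-cis-retinoic acid as agonist; % is set by controls: 0 for no effect and ±100 for the full control effect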); details: HEK293T RXRa-UAS-bla, beta-lactamase ratio, antagonist mode; measured here: W530 green channel, cytotoxicity proxy
In short: (§1)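 Beta-lactamase reporter inhibition, read as CCF4 fluorescence ratio (ex 405, em 460/530 nm) after 2 h at RT. HEK293T UAS-bla cells, 2500/well, were stimulated with 9-cis-RA at 500 or 100 nM final alongside test compound for 18 h at 37 C.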

[8] = biological target: Retinoic acid receptor RXR-alpha (Homo sapiens) (UniProt P19793); assay: as above; details: HEK293T RXRa-UAS-bla, beta-lactamase ratio, antagonist mode
In short: as §1

[9] = qHTS assay for small molecule activators of the p53 signaling pathway (AID 651743; active = well fitted activation curve with a large enough effect in the signal ratio, not every such curve was filed as active; the % refers to the signal ratio; note: series mostly up to about 92 µM; % of control where 0% means no effect); details: HCT-116 p53RE-bla, beta-lactamase FRET ratio, 16 h; activation: stronger effect = higher value
In short: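 Following 16 hours of compound exposure at 37 C, HCT-116 cells bearing the p53RE-bla reporter were loaded with LiveBLAzer B/G FRET substrate for 2 hours at room temperature and fluorescence intensity was recorded.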

[10] = qHTS assay for environmental chemicals that activate the Aryl hydrocarbon Receptor (AhR) signaling pathway (AID 651777); details: 1A2-DRE human hepatoma cells, luciferase, 24 h; activation: stronger effect = higher value; note: nearly all actives have a fitted effect of over 15% in size; note: potency is the fitted concentration of half-maximal effect; for activation: % of control where 0% means no effect
In short: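 Measured luciferase activity, read 30 min after One-Glo addition at room temperature, from human hepatoma cells bearing a dioxin response element–CYP1A2 promoter reporter and exposed to compound for 24 hr at 37 C.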

[11] = biological target: Peroxisome proliferator-activated receptor alpha (Homo sapiens) (UniProt Q07869); assay: qHTS assay for small molecule agonists of the peroxisome proliferator-activated receptor alpha (PPARalpha) signaling pathway (AID 651778); details: PathHunter PPARalpha complementation, chemiluminescence, 6 h; max response: stronger effect = higher value; note: % of control where 0% means no effect
In short: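 Enzyme-fragment complementation assay in which ligand-bound PPARalpha translocates and forms an active enzyme that generates chemiluminescence. Cells were plated overnight, exposed to compound for 6 hr at 37 C, and then given detection reagent for 60 min at room temperature.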

[12] = qHTS assay for small molecule agonists of the antioxidant response element (ARE) signaling pathway measured by Nrf2-dependant transcriptional activity - cell viability counter screen (AID 720653; active = well fitted curve in the direction sought with a large enough effect in the repeat runs; an effect the other way counts as inactive or inconclusive; note: % is set by controls: 0 for no effect and ±100 for the full control effect); details: ARE-bla HepG2 viability, CellTiter-Glo ATP luminescence, 16 h; max response: stronger effect = lower value
In short: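 ARE-bla HepG2 cells treated with compounds for 16 h at 37C; this counter screen measures viability as intracellular ATP by CellTiter-Glo luminescence after 30 min at room temperature.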

[13] = qHTS assay for cell viability of HEK293 cells (AID 743288); details: ATP luminescence (CellTiter-Glo), 18 h; max response: stronger effect = lower value; note: % is set by controls: 0 for no effect and ±100 for the full control effect; nearly all actives have a fitted effect of over 50% in size
In short: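 Viable-cell counts were inferred from luciferase-based ATP content in HEK293 cells seeded at 2,000/well, pre-incubated ≥5 h, then dosed with DMSO-solubilised compounds for 18 h at 37 C.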

[14] = biological target: Estrogen receptor (Homo sapiens) (UniProt P03372); assay: qHTS assay for small molecule antagonists of estrogen receptor alpha signaling (AID 588513; active = well fitted curve in the direction sought with a large enough effect in the signal ratio, with a control signal flat, not every such curve was filed as active; the % refers to the signal ratio; note: % is set by controls: 0 for no effect and ±100 for the full control effect)
In short: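 Fluorescence from CCF4 substrate after 2 h at room temperature gave reporter activity; cells had been exposed to compound and 0.5nM 17-beta-estradiol for 18 h at 37 C. Hill-equation fitting yielded IC50 and maximal response.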

[15] = biological target: Cytochrome P450 3A4 (Homo sapiens) (UniProt P08684); assay: qHTS Assay for Activators of Cytochrome P450 3A4 (AID 885); note: nearly all actives have a fitted effect of over 65% in size
In short: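 Using 20nM recombinant human CYP3A4 in potassium phosphate (200mM), substrate Luciferin-PPXE at 25uM, luminescent luciferin detection followed a 60-min RT NADPH reaction; data scaled to 57 uM ketoconazole.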

Sequence of Estrogen receptor (Homo sapiens) (P03372 whole entry, looked up): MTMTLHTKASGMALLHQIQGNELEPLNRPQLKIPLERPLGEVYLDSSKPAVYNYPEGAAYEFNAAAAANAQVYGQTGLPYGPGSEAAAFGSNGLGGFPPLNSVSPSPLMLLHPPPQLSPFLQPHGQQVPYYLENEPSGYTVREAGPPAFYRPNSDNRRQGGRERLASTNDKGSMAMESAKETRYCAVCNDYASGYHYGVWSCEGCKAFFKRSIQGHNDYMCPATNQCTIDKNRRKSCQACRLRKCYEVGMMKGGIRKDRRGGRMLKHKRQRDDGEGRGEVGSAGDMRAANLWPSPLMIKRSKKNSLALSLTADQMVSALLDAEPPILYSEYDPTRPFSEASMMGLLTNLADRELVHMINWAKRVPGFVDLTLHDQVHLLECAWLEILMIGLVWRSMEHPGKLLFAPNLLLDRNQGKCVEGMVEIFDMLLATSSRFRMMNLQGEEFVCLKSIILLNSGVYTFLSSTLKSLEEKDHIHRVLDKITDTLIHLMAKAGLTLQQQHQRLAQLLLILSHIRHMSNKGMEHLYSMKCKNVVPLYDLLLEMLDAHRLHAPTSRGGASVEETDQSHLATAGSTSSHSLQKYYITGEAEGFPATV
Sequence of Cytochrome P450 1A2 (Homo sapiens) (P05177 whole entry, looked up): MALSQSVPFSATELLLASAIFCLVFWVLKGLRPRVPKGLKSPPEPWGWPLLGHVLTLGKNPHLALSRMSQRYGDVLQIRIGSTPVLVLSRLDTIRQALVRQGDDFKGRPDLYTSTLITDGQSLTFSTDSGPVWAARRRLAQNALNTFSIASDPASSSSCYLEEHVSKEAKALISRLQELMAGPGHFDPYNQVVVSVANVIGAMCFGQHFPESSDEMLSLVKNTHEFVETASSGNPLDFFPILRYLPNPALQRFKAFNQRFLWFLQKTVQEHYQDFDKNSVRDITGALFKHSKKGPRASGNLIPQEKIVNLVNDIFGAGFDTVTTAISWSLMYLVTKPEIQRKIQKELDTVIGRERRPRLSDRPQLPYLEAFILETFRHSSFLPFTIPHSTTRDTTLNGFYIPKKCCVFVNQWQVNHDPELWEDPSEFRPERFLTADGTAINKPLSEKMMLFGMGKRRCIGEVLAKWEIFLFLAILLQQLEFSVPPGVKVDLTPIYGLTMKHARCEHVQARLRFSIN
Sequence of Cytochrome P450 3A4 (Homo sapiens) (P08684 whole entry, looked up): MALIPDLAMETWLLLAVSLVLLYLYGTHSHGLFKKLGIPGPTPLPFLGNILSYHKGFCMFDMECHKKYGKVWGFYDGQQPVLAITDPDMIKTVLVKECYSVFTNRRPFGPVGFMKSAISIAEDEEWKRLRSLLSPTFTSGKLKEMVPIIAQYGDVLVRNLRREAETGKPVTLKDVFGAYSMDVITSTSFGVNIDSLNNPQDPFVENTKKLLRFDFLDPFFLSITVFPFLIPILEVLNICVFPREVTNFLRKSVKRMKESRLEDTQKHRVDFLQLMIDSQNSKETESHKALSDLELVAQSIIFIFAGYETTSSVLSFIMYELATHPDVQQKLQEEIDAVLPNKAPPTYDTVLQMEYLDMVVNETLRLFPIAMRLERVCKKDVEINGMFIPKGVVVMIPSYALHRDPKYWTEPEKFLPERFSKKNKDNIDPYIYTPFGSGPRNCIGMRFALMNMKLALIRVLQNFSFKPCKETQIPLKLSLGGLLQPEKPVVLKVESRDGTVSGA
Sequence of Peroxisome proliferator-activated receptor gamma (Homo sapiens) (P37231 whole entry, looked up): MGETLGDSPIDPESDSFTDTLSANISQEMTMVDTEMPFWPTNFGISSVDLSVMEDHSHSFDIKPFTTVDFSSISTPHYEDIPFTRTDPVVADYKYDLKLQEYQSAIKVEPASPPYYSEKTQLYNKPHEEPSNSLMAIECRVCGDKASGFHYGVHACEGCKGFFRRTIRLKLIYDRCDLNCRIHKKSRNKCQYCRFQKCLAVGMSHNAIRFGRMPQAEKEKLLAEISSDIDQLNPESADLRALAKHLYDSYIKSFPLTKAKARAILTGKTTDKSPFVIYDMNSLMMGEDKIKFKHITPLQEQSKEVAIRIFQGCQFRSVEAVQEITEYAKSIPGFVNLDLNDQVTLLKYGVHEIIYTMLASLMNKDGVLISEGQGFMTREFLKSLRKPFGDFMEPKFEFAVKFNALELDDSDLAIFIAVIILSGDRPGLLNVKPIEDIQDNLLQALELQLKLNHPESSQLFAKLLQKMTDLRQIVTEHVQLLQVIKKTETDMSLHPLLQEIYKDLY
Sequence of Cytochrome P450 2C9 (Homo sapiens) (P11712 whole entry, looked up, canonical isoform): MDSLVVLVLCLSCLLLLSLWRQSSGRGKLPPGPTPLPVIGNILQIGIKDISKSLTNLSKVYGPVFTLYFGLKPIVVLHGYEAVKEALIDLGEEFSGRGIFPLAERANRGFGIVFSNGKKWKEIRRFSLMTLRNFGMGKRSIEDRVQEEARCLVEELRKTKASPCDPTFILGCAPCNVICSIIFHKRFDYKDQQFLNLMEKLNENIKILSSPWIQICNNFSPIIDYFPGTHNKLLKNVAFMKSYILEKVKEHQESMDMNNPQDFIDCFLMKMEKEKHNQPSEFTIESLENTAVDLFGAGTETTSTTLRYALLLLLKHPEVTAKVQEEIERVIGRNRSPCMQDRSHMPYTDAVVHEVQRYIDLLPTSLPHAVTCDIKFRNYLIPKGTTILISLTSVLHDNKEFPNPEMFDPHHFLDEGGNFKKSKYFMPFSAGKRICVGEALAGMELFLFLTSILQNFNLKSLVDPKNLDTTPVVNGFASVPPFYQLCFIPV
Sequence of Retinoic acid receptor RXR-alpha (Homo sapiens) (P19793 whole entry, looked up): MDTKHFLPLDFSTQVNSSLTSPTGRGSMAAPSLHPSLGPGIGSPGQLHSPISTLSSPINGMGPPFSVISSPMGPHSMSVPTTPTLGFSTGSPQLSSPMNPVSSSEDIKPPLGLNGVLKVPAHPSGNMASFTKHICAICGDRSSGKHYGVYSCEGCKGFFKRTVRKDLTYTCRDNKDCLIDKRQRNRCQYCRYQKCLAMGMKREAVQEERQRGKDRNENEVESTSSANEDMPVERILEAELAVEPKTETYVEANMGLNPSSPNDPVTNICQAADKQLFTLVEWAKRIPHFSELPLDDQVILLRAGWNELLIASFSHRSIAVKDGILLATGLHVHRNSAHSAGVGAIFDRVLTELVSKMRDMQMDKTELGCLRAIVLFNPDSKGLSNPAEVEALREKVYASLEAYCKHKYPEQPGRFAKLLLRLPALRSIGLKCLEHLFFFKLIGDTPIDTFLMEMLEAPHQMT
Sequence of Peroxisome proliferator-activated receptor alpha (Homo sapiens) (Q07869 whole entry, looked up, the tested form may be a part): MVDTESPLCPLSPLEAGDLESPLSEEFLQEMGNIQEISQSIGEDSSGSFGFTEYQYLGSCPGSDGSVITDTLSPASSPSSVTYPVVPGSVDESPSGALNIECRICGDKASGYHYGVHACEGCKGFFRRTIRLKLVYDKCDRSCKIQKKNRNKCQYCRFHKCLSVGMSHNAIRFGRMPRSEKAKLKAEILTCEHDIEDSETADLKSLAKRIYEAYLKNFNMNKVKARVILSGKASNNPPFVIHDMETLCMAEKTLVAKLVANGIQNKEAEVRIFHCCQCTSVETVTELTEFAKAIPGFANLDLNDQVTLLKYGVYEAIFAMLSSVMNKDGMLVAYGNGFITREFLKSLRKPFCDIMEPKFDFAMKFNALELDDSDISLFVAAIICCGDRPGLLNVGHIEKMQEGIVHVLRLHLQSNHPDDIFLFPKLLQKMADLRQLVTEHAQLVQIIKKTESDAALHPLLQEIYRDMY
Sequence of Cytochrome P450 2C19 (Homo sapiens) (P33261 whole entry, looked up): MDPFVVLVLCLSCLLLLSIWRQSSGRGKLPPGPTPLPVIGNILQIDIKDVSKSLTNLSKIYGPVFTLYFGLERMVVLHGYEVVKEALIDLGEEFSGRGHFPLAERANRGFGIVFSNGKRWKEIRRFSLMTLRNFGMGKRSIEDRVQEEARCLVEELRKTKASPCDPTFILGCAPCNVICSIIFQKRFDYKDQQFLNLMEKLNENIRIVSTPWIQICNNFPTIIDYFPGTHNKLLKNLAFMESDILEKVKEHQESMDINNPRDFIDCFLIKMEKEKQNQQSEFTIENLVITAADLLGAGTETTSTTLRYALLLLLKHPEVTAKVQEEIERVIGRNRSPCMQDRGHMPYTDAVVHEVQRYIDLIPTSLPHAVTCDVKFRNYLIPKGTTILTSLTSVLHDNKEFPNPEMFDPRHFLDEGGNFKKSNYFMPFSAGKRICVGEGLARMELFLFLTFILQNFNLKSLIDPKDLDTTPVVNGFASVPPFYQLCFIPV

Compound: O=c1cc(-c2ccc(O)c(O)c2)oc2cc(O[C@@H]3O[C@@H](CO)[C@@H](O)[C@@H](O)[C@H]3O)cc(O)c12
- Potency [1]: 39.8 µM (active)
- Potency [2]: inactive
- Potency [3]: 3.98 µM (active)
- Potency [4]: 3.98 µM (active)

Compound: O=c1c(O[C@@H]2O[C@H](CO)[C@H](O)[C@H](O)[C@H]2O)c(-c2ccc(O)c(O)c2)oc2cc(O)cc(O)c12
- Potency [3]: 7.94 µM (active)

Compound: C=CCc1ccc(OC)c(OC)c1
- Potency [5]: inactive
- outcome [6]: inactive
- max response [7]: -6.05% and 0.363%
- max response [8]: 9.84% (inactive) and -24.7% (inactive)
- activation [9]: 0.847% (inactive) and -0.413% (inactive)
- activation [10]: 0.456% (inactive) and 0.0921% (inactive)
- max response [11]: 8.14% (inactive) and -0.977% (inactive)
- max response [12]: -3.29% (inactive) and -7.51% (inactive)
- max response [13]: 3.16% (inactive) and -7.18% (inactive)
- Potency [3]: inactive

Compound: C=CC(=C)CCC=C(C)C
- Potency [5]: inactive
- Potency [14]: inactive
- outcome [6]: inactive
- max response [7]: 4.75%
- max response [8]: 7.13% (inactive)
- activation [9]: 0.0217% (inactive)
- activation [10]: 0.322% (inactive)
- max response [11]: -1.83% (inactive)
- max response [12]: 6.84% (inactive)
- max response [13]: 1.18% (inactive)

Compound: O=C(/C=C/c1ccc(O)c(O)c1)OC1[C@H](O)CC(O)(C(=O)O)C[C@@H]1O (stereo partly drawn)
- Potency [3]: inactive

Compound: C=C1C[C@@]23CC[C@H]4[C@](C)(CCC[C@]4(C)C(=O)O[C@@H]4O[C@H](CO)[C@@H](O)[C@H](O)[C@H]4O)[C@@H]2CC[C@]1(O[C@H]1O[C@@H](CO)[C@H](O)[C@@H](O)[C@@H]1O)C3
- Potency [3]: inactive

Compound: COc1cc(/C=C/c2ccccc2)oc(=O)c1
- Potency [5]: 15.8 µM (active)
- outcome [15]: inactive
- Potency [14]: inactive
- outcome [6]: inactive
- max response [7]: 21.7%
- max response [8]: -7.15% (inactive)
- activation [9]: -4.84% (inactive)
- Potency [10]: 7.08 µM (active)
- max response [11]: -1.59% (inactive)
- max response [12]: -6.81% (inactive)
- max response [13]: -23% (inactive)
- Potency [4]: 7.08 µM (active)

Compound: O=C(O)c1ccccc1
- Potency [5]: inactive
- Potency [14]: inactive
- outcome [6]: inactive
- max response [7]: -4.31%
- max response [8]: -3.53% (inactive)
- activation [9]: 7.69% (inactive)
- activation [10]: 2.1% (inactive)
- max response [11]: -2.27% (inactive)
- max response [12]: 1.2% (inactive)
- max response [13]: -1.04% (inactive)
- Potency [4]: inactive

Compound: Cc1ccc(O)c(O)c1
- Potency [3]: inactive
- Potency [4]: inactive

Compound: CC(C)(O)[C@@H]1CC[C@](C)([C@H]2[C@@H](O)C[C@@]3(C)[C@@H]4C[C@H](O)[C@H]5C(C)(C)[C@@H](O[C@@H]6OC[C@@H](O)[C@H](O)[C@H]6O[C@@H]6O[C@H](CO)[C@@H](O)[C@H](O)[C@H]6O)CC[C@@]56C[C@@]46CC[C@]23C)O1
- Potency [3]: inactive
- Potency [4]: inactive

Compound: CCCCCCCC/C=C\CCCCCCCCCCCCCC(=O)O
- Potency [3]: inactive

Compound: CC1=C2[C@H](/C=C(\C)C(=O)O)CC[C@@H](C)[C@H]2CC1
- Potency [5]: inactive
- Potency [14]: inactive
- outcome [6]: inactive
- max response [7]: 26.2%
- max response [8]: -25.2% (inactive)
- activation [9]: -7.78% (inactive)
- activation [10]: 0.0877% (inactive)
- max response [11]: 14.9% (inactive)
- max response [12]: -0.329% (inactive)
- max response [13]: 5.67% (inactive)

Compound: CCCCCCCC/C=C/CCCCCCCCCC(=O)O
- Potency [4]: inactive

Compound: CCCCCCCCC/C=C/C(=O)CCc1ccc(O)c(OC)c1
- Potency [3]: 11.2 µM (active)

Compound: CC(C)=CCC[C@](C)(O[C@@H]1O[C@H](CO)[C@@H](O)[C@H](O)[C@H]1O)[C@H]1CC[C@]2(C)[C@@H]1[C@H](O)C[C@@H]1[C@@]3(C)CC[C@H](O)C(C)(C)[C@@H]3[C@@H](O[C@@H]3O[C@H](CO)[C@@H](O)[C@H](O)[C@H]3O)C[C@]12C
- Potency [4]: inactive
